Experimental findings from ChEMBL document CHEMBL3988442, “University of Dundee, Small-Polar-MMV Screening Library” (2021) are described below.

What all share (parameters): scale not given: direction of the effect not stated beside the values
The target in experiment [1] is Protein translocase subunit SecA (Escherichia coli (strain K12)) (UniProt P10408). Kind of experiment: Assay to Identify E. coli SecA ATPase Inhibitors. The experiment is classed as functional. To be noted: 30 µM.
The target of experiment [2] is T1, Ubiquitin-activating enzyme e1, putative (Leishmania donovani (strain BPK282A1)) (UniProt E9BSI1).
T1 sequence (whole entry): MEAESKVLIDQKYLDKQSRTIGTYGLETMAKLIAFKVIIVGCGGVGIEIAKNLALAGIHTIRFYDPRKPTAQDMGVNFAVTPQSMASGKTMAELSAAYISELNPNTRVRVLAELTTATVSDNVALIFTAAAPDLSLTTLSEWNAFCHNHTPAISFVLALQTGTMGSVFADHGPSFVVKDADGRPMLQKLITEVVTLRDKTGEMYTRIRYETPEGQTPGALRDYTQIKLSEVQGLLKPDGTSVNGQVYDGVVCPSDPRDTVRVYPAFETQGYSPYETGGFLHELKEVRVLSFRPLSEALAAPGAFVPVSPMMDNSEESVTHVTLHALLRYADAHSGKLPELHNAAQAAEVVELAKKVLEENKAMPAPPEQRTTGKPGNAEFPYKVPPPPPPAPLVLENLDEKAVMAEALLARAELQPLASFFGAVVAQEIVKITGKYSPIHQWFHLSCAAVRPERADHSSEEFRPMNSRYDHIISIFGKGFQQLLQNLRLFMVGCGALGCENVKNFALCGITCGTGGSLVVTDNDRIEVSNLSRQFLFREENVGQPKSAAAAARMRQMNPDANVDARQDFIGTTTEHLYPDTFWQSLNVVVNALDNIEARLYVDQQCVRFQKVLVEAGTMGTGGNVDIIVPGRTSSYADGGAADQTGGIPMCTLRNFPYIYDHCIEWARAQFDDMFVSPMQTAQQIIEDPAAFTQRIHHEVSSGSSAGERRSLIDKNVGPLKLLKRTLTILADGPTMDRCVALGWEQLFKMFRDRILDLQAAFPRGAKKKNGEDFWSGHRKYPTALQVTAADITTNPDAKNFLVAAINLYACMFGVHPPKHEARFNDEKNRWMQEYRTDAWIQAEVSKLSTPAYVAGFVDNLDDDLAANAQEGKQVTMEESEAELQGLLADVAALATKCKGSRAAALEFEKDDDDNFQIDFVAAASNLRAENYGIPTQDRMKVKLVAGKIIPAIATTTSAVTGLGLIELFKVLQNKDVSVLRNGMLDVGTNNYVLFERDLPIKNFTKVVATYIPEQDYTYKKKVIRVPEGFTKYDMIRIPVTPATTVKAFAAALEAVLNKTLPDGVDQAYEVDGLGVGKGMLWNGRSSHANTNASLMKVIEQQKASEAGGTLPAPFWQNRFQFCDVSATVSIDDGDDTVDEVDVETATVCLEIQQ
Kind of experiment: Leishmania donovani Ubiquitin Activating Enzyme (LdE1). The experiment is classed as functional. Particulars: 30 µM.

Experiment [3] deals with Sialic acid-binding Ig-like lectin 9 (Homo sapiens) (UniProt Q9Y336). Nature of the experiment: Hs-Siglec9 ALPHAscreen SOP 20170721. To be noted: 10 µM. (Bead proximity is the source of the signal in Alpha formats.)
Sequence of Sialic acid-binding Ig-like lectin 9 (Homo sapiens) (Q9Y336 whole entry): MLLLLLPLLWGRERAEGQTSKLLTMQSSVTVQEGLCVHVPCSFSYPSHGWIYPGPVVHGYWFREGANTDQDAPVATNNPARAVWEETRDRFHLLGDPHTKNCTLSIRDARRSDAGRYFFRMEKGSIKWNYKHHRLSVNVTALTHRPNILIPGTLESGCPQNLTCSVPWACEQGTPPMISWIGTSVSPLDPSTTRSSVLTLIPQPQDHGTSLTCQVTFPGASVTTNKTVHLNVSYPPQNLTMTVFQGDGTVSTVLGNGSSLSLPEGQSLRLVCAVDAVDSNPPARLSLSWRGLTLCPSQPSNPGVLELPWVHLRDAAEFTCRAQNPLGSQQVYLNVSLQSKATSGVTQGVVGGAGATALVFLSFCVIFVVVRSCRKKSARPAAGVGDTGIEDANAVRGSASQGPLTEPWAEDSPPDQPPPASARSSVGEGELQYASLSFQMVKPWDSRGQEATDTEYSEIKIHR
Experiment [4] concerns Trypanosoma cruzi. Nature of the experiment: Trypanosoma cruzi phosphomannomutase and mannose-1-phosphate guanylyltransferase assay. Format: functional. To be noted: 10 µM.
Experiment [5] addresses T2, Arginase-2, mitochondrial (Homo sapiens) (UniProt P78540).
T2 sequence (whole entry): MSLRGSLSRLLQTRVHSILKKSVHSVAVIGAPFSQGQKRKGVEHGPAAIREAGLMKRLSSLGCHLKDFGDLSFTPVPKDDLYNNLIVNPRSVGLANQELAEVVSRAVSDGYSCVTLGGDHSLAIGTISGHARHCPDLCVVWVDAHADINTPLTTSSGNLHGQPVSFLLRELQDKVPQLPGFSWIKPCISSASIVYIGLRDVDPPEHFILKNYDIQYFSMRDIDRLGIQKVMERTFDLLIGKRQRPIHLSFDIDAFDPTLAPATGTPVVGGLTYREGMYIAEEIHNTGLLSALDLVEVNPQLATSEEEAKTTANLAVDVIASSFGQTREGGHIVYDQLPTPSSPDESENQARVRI
Kind of experiment: in vitro enzyme assay to detect the production of urea directly proportional to the activity of Arginase II. Further: in the data most compounds retested in dose-response had high values. Format: functional. Particulars: 33.3 µM.

Experiment [6] has as its target T3, Proteasome subunit beta (Trypanosoma cruzi) (UniProt O96673).
T3 sequence (whole entry): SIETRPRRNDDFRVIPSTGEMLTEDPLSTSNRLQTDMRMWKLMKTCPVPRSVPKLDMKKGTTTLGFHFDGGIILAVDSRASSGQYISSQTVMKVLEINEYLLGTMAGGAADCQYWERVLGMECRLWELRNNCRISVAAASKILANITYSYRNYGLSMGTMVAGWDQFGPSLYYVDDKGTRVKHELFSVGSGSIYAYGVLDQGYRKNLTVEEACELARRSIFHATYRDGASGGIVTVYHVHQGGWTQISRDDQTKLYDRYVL
Kind of experiment: Trypanosoma cruzi proteasome chymotrypsin-like activity (TcProtChymo) assay. Further: in the data most compounds retested in dose-response had high values. Format: functional. To be noted: 9.37 µM.

For experiment [7], the species on record is Homo sapiens. Kind of experiment: To identify inhibition of the IFN signalling (Jak-Stat) pathway via expression of an eGFP reporter gene under the control of an IFN-stimulated response element (ISRE) containing MxA promoter. The experiment is classed as functional. To be noted: 30 µM. Background: In a reporter assay the amount or activity of a reporter protein is the signal.

In experiment [8] the target is T4, Tyrosyl-tRNA synthetase, putative (Trypanosoma cruzi (strain CL Brener)) (UniProt Q4DSP6).
T4 sequence (whole entry): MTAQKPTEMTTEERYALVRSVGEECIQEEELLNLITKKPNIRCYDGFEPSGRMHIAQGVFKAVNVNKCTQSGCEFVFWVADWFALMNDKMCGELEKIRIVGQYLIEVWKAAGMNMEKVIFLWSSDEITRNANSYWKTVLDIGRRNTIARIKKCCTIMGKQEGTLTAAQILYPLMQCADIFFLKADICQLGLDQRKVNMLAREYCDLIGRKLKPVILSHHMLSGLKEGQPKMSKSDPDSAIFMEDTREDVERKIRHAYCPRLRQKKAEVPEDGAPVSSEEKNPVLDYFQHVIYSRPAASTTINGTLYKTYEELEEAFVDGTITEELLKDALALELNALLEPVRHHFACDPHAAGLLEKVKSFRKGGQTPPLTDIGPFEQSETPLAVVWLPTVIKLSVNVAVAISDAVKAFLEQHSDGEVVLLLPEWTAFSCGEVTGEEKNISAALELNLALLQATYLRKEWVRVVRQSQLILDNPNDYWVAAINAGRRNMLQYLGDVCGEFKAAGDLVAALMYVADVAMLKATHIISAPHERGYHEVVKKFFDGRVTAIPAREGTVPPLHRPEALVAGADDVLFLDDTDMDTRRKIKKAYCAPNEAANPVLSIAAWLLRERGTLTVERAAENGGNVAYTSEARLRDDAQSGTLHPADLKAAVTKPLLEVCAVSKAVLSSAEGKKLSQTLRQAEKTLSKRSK
Kind of experiment: Trypanosoma cruzi tyrosyl tRNA synthetase (TcYRS) _High Tyrosine SOP. Further: in the data most compounds retested in dose-response had high values. The experiment is classed as functional. Particulars: 30 µM.

Experiment [9] concerns the target T4, Tyrosyl-tRNA synthetase, putative (Trypanosoma cruzi (strain CL Brener)). Nature of the experiment: Trypanosoma cruzi tyrosyl tRNA synthetase (TcYRS) SOP. Format: functional. Particulars: 30 µM.
Experiment [10] has as its target Chromo domain-containing protein 1 (Saccharomyces cerevisiae (strain ATCC 204508 / S288c) (Baker's yeast)) (UniProt P32657). Nature of the experiment: ScCHD-1 Enzyme Inhibition Assay. Further: in the data most compounds retested in dose-response had high values. To be noted: 30 µM. The experiment is classed as functional.

For part of these data: Results with a measured potency or affinity are listed apart.

Sequence of Protein translocase subunit SecA (Escherichia coli (strain K12)) (P10408 whole entry): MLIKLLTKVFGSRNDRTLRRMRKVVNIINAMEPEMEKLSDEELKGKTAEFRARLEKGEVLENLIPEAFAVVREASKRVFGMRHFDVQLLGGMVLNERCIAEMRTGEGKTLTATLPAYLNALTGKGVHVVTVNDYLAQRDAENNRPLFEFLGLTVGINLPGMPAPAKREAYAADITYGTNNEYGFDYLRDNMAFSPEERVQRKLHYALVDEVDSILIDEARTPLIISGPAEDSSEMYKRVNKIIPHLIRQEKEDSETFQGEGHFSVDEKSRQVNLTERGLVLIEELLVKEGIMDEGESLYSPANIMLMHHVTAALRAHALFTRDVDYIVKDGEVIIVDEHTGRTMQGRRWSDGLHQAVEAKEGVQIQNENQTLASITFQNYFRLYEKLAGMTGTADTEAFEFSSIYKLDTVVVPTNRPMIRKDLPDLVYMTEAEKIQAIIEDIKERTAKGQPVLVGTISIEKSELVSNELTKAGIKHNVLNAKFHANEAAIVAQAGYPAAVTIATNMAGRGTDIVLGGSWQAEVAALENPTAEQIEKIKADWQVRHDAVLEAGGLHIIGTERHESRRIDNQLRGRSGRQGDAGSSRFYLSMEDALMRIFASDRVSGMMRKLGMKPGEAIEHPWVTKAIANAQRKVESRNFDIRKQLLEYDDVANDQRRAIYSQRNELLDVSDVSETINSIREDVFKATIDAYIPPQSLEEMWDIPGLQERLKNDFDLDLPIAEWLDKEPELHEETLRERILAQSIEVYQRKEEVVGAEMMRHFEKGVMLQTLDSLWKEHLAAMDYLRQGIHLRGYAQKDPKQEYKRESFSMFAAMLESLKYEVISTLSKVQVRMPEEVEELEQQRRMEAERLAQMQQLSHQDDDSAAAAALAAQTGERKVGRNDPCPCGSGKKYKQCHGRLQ
Sequence of Chromo domain-containing protein 1 (Saccharomyces cerevisiae (strain ATCC 204508 / S288c) (Baker's yeast)) (P32657 whole entry, the tested form may be a part): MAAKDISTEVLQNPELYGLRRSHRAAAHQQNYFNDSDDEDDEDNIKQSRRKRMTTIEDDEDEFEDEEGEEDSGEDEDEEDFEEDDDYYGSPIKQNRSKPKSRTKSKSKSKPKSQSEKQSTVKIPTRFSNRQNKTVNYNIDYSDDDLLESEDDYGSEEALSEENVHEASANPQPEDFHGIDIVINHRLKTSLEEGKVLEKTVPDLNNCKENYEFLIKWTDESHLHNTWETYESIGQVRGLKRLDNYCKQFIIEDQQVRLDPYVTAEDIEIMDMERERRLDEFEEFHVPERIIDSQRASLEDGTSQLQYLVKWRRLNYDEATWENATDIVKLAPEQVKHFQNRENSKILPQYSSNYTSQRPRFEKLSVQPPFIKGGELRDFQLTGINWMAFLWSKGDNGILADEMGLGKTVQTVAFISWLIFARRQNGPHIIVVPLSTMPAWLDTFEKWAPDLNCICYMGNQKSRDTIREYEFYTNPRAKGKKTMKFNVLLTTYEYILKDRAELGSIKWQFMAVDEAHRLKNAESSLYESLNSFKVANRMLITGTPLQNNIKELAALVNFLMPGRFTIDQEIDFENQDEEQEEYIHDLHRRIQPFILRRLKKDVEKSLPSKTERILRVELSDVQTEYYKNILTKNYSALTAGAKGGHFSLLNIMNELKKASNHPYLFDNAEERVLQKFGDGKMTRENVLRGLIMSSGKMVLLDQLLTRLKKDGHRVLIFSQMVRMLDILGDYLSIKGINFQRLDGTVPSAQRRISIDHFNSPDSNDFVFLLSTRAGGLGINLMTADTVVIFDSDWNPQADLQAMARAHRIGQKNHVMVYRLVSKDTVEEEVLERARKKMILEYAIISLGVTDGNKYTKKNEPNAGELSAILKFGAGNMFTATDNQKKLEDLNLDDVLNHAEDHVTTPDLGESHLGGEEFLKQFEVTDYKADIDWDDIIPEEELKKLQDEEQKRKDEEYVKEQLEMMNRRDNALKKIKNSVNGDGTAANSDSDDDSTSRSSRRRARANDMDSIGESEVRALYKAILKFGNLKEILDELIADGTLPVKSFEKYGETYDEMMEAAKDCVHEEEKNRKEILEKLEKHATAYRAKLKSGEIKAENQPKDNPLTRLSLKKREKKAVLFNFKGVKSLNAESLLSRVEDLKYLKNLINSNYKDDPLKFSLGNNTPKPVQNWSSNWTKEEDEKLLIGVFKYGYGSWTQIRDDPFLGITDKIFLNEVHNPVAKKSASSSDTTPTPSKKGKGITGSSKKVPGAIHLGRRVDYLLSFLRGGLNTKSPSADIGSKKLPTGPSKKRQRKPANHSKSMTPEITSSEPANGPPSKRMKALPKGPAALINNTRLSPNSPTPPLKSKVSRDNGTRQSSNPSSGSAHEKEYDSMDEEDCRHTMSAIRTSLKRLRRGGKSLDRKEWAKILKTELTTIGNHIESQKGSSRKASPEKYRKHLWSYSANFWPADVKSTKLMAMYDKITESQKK

As to `COC(=O)c1cccn1C1CCN(CC(=O)NC2CCCCC2)CC1`, the Percent Effect in [1] was -0.883%; in experiment [2], 15.6%; in experiment [3], 8.78%; in experiment [4] it was -1.31%; in experiment [5] it was 3.07%; in experiment [6] it was 13.5%. In addition, the Percent Effect in [7] was 2.4%; in [8] it was 9.8%; in experiment [9] it was 21.2%; in experiment [10], -5.06%.

`Cc1cnn(CC2CN(CC(=O)N(C)c3nccs3)CCO2)c1` (stereo not given): the Percent Effect in experiment [1] was -4.67%; in experiment [2] it was 8%; in experiment [3], 4.67%; in [4], 0.201%; in [5], -2.66%; in experiment [6], 9.75%. Besides, the Percent Effect in experiment [7] was 13.5%; in experiment [8], 4.74%; in experiment [9] it was 10.3%; in experiment [10] it was -8.81%.

For `Cc1cc(C)n(CC2CCCN2CCS(=O)(=O)c2ccccc2)n1` (stereo not given), the Percent Effect was -0.665% in experiment [1]; -7.69% in experiment [2]; -1.27% in experiment [3]; 0.845% in experiment [4]; 9.43% in experiment [5]; -2.47% in experiment [6]. Besides, the Percent Effect was 18.7% in experiment [7], 1.44% in experiment [8], -1.21% in experiment [9] and 1.56% in [10].

Take `CN(Cc1ccco1)[C@@H]1CN(Cc2ccc(F)cc2)C[C@@H]2CCCO[C@@H]21`: the Percent Effect was -5.51% in [1]; 9.09% in experiment [2]; -4.8% in experiment [3]; -5.16% in experiment [4]; -6.48% in experiment [5]; 15.4% in [6]. Moreover, the Percent Effect is -5.78% in [7], 3.68% in experiment [8], 12.8% in experiment [9] and -3.55% in experiment [10].

On to `CCOc1ncccc1C(=O)N1CCCC(c2nccn2CCOC)C1` (stereo not given), for which the Percent Effect is -8.34% in experiment [1]; 5.41% in [2]; 1.4% in experiment [3]; -1.26% in [4]; -3.85% in experiment [5]; 12.2% in [6]. The Percent Effect in experiment [7] is 9.33%; in experiment [8], 3.72%; in experiment [9] it was 12.2%; in [10], 2.21%.

In the case of `CS(=O)(=O)N1CCC[C@]2(C[C@@H](Oc3ncccc3F)CO2)C1`, the Percent Effect in [1] is -5.48%; in [2] it was 11.7%; in [3], -6.01%; in [4], -0.682%; in [5], 4.05%; in experiment [6], 10.3%. Besides, the Percent Effect was -0.297% in [7], 12.1% in experiment [8], 12.8% in experiment [9] and 1.06% in experiment [10].

Regarding `CCc1[nH]ncc1C(=O)N1CCCC(n2nc(C)nc2C)C1` (stereo not given), the Percent Effect in experiment [1] is -6.31%; in experiment [2], 2.56%; in [3], -8.9%; in [4], 11.9%; in [5], -1.23%; in experiment [6], 2.82%. Besides, the Percent Effect is 7.13% in [7], 0.478% in [8], 8.43% in experiment [9] and -10.4% in experiment [10].

Consider `Cc1cnn(C2CCCN(C(=O)c3sccc3C#N)C2)c1` (stereo not given), for which the Percent Effect in experiment [1] is -7.04%; in experiment [2], 0%; in [3] it was -9.94%; in experiment [4], -1.78%; in experiment [5], -2.05%; in experiment [6], -3.33%. The Percent Effect was 30.2% in experiment [7], 0.478% in experiment [8], 1.21% in experiment [9] and -3.26% in experiment [10].

Consider `COc1ccc(-c2nc(CN3CCc4c(ncn4C)C3)cs2)cc1`, for which the Percent Effect in experiment [1] was -0.999%; in experiment [2] it was -12.8%; in experiment [3] it was -13.6%; in experiment [4] it was 3.66%; in experiment [5] it was 0.41%; in experiment [6], 13.4%. Also, the Percent Effect was found to be 18.6% in experiment [7], 18.7% in [8], 22.9% in experiment [9] and 4.88% in experiment [10].

Consider `Cc1nn(-c2ccccc2)c(C)c1CNC1CCc2ncnn2C1` (stereo not given), for which the Percent Effect in experiment [1] was -0.655%; in experiment [2], 10.3%; in experiment [3] it was 7.05%; in experiment [4], 4.79%; in experiment [5], 8.2%; in experiment [6], 7.93%. Also, the Percent Effect is -12.2% in experiment [7], 7.18% in experiment [8], 22.9% in experiment [9] and -3.12% in [10].

On to `CNc1cc(N2CCCC2CNCc2cnc(C)cn2)ncn1` (stereo not given), for which the Percent Effect in [1] was -4.22%; in experiment [2] it was 0%; in experiment [3] it was -3.13%; in experiment [4] it was 1.78%; in experiment [5], 6.15%; in experiment [6], 2.47%. Moreover, the Percent Effect in [7] is 21.4%; in [8], 2.39%; in [9], 1.21%; in experiment [10], 2.01%.

With `COc1ccc(F)cc1C(=O)N(C)Cc1cc(C)on1`, the Percent Effect is -0.183% in experiment [1]; 15.4% in experiment [2]; -5.44% in [3]; -1.22% in [4]; -0.41% in [5]; 14.1% in [6]. For the same compound, the Percent Effect in experiment [7] was 21.1%; in [8], 2.39%; in [9], 13.2%; in experiment [10], -1.49%.
